About 83,000 compounds went through this panel and 20% of them were active in at least one assay; those are over-represented in the sample as a whole.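 Step 1: grow cells in 96-well plates. Step 2: add test compound at a single concentration. Step 3: incubate 48 h. Step 4: record percent growth.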 Calls of active or inactive are those of the source. The calls were made as follows: active = growth percent below 10; inactive = the rest.
Columns and labels:
Experiment in all cases: NCI-60 one-dose screen, 48 h (100 = growth as untreated, 0 = no growth, -100 = all killed)
Details in all cases: 10 µM unless noted
[1] = system: DU-145 prostate
[2] = system: MALME-3M melanoma
[3] = system: MDA-MB-231 breast
[4] = system: RXF 393 renal
[5] = system: SF-268 CNS
[6] = system: SF-295 CNS
[7] = system: SF-539 CNS
[8] = system: UACC-257 melanoma
[9] = system: M14 melanoma
[10] = system: HCT-15 colon
[11] = system: HT29 colon
[12] = system: SNB-75 CNS
[13] = system: SNB-19 CNS
[14] = system: U251 CNS
[15] = system: PC-3 prostate
[16] = system: SK-MEL-5 melanoma
[17] = system: UACC-62 melanoma
[18] = system: LOX IMVI melanoma
[19] = system: SK-MEL-28 melanoma

Measured: growth

S=c1[nH]nc(Cn2c3ccccc3c3ccncc32)o1
inactive: [1] 108% | [2] 100% | [3] 100% | [4] 112% | [5] 103% | [6] 108% | [7] 101% | [8] 89.7% | [9] 101% | [10] 110% | [11] 94.6% | [12] 102% | [13] 98.6% | [14] 94.8% | [15] 99.4% | [16] 102% | [17] 93.3% | [18] 97.8% | [19] 101%

C=C1C(=O)O[C@H]2[C@H]1CC/C(COC(=O)c1cc(OC)c(OC)c(OC)c1)=C\CC[C@@]1(C)O[C@@H]21
active: [1] -23.8% | [2] -57.7% | [3] -39% | [4] -87.8% | [7] -48.3% | [8] -41.3% | [9] -36.7% | [10] -42.8% | [11] -80.2% | [14] 9.17% | [16] -23.8% | [17] -50.7% | [18] -94.9% | [19] -36.5%
inactive: [5] 16.5% | [6] 51% | [12] 45.9% | [13] 30.5% | [15] 18.6%

O=C(Cn1c2ccccc2c2ccncc21)N/N=C\c1ccc2ccccc2c1
active: [1] 9.11% | [2] 3.45% | [3] 5.36% | [4] 1.74% | [11] -8.93% | [12] 3.82% | [14] -25.9% | [17] 7.54%
inactive: [5] 41.6% | [6] 28.7% | [7] 27.6% | [8] 59.7% | [9] 30.9% | [10] 23.8% | [13] 40.5% | [15] 13.8% | [16] 15.4% | [18] 19.4% | [19] 58.3%

Nc1nc(Nc2ccc(OCc3cccc(F)c3)cc2)c2c(n1)[nH]c1ccc(O)cc12
inactive: [1] 10.4% | [13] 12.3%
active: [2] -69.5% | [3] -67.9% | [4] -76% | [5] -14.7% | [6] -69.2% | [7] -84% | [8] -31.2% | [9] -83% | [10] -8.62% | [11] -84.2% | [12] -63.5% | [14] -91% | [15] 4.64% | [16] -78.1% | [17] -75.1% | [18] -96% | [19] -67.4%

Cc1cn(-c2nc3c(c(NCc4ccccc4)n2)COCC3)c2cccc(C(N)=O)c12
active: [16] -20.3% [0.5 µM]
inactive: [1] 87.6% [0.5 µM] | [2] 82.9% [0.5 µM] | [3] 58.5% [0.5 µM] | [4] 43.6% [0.5 µM] | [5] 76.9% [0.5 µM] | [6] 36.1% [0.5 µM] | [7] 84.6% [0.5 µM] | [8] 68.1% [0.5 µM] | [9] 55.2% [0.5 µM] | [10] 81.9% [0.5 µM] | [11] 63.4% [0.5 µM] | [12] 107% [0.5 µM] | [13] 97.4% [0.5 µM] | [14] 93.5% [0.5 µM] | [15] 83.8% [0.5 µM] | [17] 44.3% [0.5 µM] | [18] 16.3% [0.5 µM] | [19] 96.5% [0.5 µM]

COc1ccc(/C=N/C2=NNC(C)(c3ccccc3O)N2C(Cc2c[nH]c3ccccc23)C(=O)O)cc1 (stereo unspecified)
active: [11] 5.86% | [16] -78.3%
inactive: [1] 58.9% | [2] 12.9% | [3] 28.8% | [4] 35.5% | [5] 40.2% | [6] 35.3% | [7] 45.2% | [8] 23.5% | [9] 10.8% | [10] 39.7% | [12] 32.5% | [13] 27.8% | [14] 21% | [15] 23.8% | [17] 17.7% | [18] 19.2% | [19] 33.5%

N#CC1=C(N)Oc2c(ccc3ccccc23)C1c1cc(=O)oc2ccc(Cl)cc12 (stereo unspecified)
active: [4] 7.4% | [7] 3.16% | [9] 3.47% | [11] 6.85%
inactive: [1] 19.4% | [2] 77.8% | [3] 50% | [5] 56.1% | [6] 14.1% | [8] 73.5% | [10] 25.8% | [12] 20.2% | [13] 33.4% | [14] 24.4% | [15] 18.2% | [16] 28.3% | [17] 36.5% | [18] 42% | [19] 62.9%

COc1cc2ncnc(Oc3ccc(NC(=O)Nc4ccc(CN5CCOCC5)c(C(F)(F)F)c4)c4ccccc34)c2cc1OC
active: [2] -11.1% | [16] -26.5% | [19] 2.47%
inactive: [1] 32.6% | [3] 51.2% | [4] 20.8% | [5] 23.3% | [6] 40.6% | [7] 55.4% | [8] 21.1% | [9] 20.4% | [10] 32.9% | [11] 14.2% | [12] 46% | [13] 55.2% | [14] 42.6% | [15] 40% | [17] 28% | [18] 21.5%

FC(F)(F)c1cn(CCN2CCOCC2)c2ncnc(Cl)c12
inactive: [1] 57.8% | [2] 111% | [3] 63.8% | [4] 82.9% | [5] 67.5% | [6] 96.5% | [7] 87% | [8] 84% | [9] 38% | [10] 14.9% | [11] 72.7% | [12] 78.1% | [13] 22.5% | [14] 71.2% | [15] 28.1% | [16] 42.5% | [17] 53.2% | [19] 72.4%
active: [18] -63.9%

CN1C(=O)C2(SCC(C(=O)NCC(=O)OC(C)(C)C)N2C(=O)C2CCCCC2)c2ccccc21 (stereo unspecified)
inactive: [1] 105% | [2] 101% | [3] 100% | [4] 105% | [5] 96.7% | [6] 96.9% | [7] 99.8% | [8] 92.7% | [9] 100% | [10] 96.6% | [11] 87.6% | [12] 80.4% | [13] 99.2% | [14] 92% | [15] 94.6% | [16] 98.2% | [17] 91.8% | [18] 94.9% | [19] 103%

COc1cc2ncnc(Oc3ccc(NC(=O)Nc4ccc(C5(C#N)CCCC5)cc4)c4ccccc34)c2cc1OC
inactive: [1] 57.7% | [2] 31.3% | [3] 43.6% | [4] 14.9% | [5] 27% | [6] 13.7% | [7] 64.7% | [8] 94.8% | [9] 47.3% | [10] 74.5% | [11] 35% | [12] 36.1% | [13] 36.7% | [15] 56.8% | [16] 50.2% | [17] 40% | [18] 47.7% | [19] 64.1%
active: [14] -49.3%

O=C(c1ccccc1)[C@H]1[C@@H]2CCCN2[C@]2(C(=O)Nc3ccc(F)cc32)[C@]12C(=O)Nc1ccccc12
inactive: [1] 94% | [2] 125% | [3] 75.5% | [4] 81.9% | [5] 90.2% | [6] 97.6% | [7] 90.1% | [8] 83.3% | [9] 85.2% | [10] 86.9% | [11] 89.8% | [12] 83.2% | [13] 90.8% | [14] 80.5% | [15] 65.7% | [16] 83.6% | [17] 70.7% | [18] 91.3% | [19] 92.8%

Cc1ccc2oc(=O)cc(C3C(C#N)=C(N)Oc4c3ccc3ccccc43)c2c1 (stereo unspecified)
inactive: [1] 96.3% | [2] 95.5% | [3] 81.9% | [4] 79.2% | [5] 82.7% | [6] 75.8% | [7] 82.6% | [8] 85.4% | [9] 61.5% | [10] 51.1% | [11] 38.8% | [12] 67.5% | [13] 84.9% | [14] 82.8% | [15] 55.6% | [16] 61.1% | [17] 61.4% | [18] 75.4% | [19] 86.2%

CCc1c2cc(Cl)ccc2n2cc(Cc3ccccc3)[nH]c(=O)c12
inactive: [1] 104% | [2] 85.3% | [3] 97.4% | [4] 116% | [5] 95.4% | [6] 98.1% | [7] 103% | [8] 104% | [9] 99.9% | [10] 98.9% | [11] 110% | [12] 96.9% | [13] 104% | [14] 99.5% | [15] 97.4% | [16] 104% | [17] 98.2% | [18] 98.2% | [19] 107%
